Assay outcomes as filed in PubChem BioAssay.
Pf growth 96h = Primary qHTS for delayed death inhibitors of the malarial parasite plastid, 96 hour incubation; 320,000 compounds, 6.9% hits; P. falciparum luciferase reporter growth, 96 h; AID 504834, 2011; Potency, µM (doses to about 28.7 µM), for the others: top-dose activity change, negative = inhibition, actives largely listed as inhibitors; further: potency means the concentration at half of the fitted maximal effect; on the % scale 0 is the no-effect control and ±100 the full control effect
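Plates of compound plus infected erythrocytes (2% hematocrit, 0.05% parasitemia final) incubate 96 hours, 37 C, 5% CO2. Detection reagent added; reduced luminescence from the parasites' luciferase reporter flags inhibition.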
Shiga inhibitor = A qHTS for Small Molecule Inhibitors of Shiga Toxin. 290,000 compounds, 9.2% hits. Vero cells, Shiga toxin protein synthesis inhibition reporter. AID 2315, 2010. inhibition, % at 38.7 µM; in the data active means inhibition mostly above about 28%, no sharp cut-off; inactive means mostly below about 43%; further: 0% is about no effect
NS1 inh = qHTS Assay for Inhibitors of Influenza NS1 Protein Function; 270,000 compounds, 0.4% hits; Potency, µM (series often up to 46.1 µM), inactives show at the top dose activity, positive = more growth; AID 2326, 2010; calls by dose curve; further: potency means the concentration at half of the fitted maximal effect; actives are rising curves; nearly all actives have a fitted effect of over 50% in size
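Read-out: OD600 growth recovery of NS1-expressing budding yeast. Cells grown overnight at 30C in -URA glucose medium, washed, resuspended and diluted 1:100 in 2% galactose assay medium, pH 6.0. Same strain lacking NS1 served as positive control.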
Pf growth 48h = Primary qHTS for delayed death inhibitors of the malarial parasite plastid, 48 hour incubation | P. falciparum luciferase growth in erythrocytes, 48 h | Potency, µM (doses to about 28.7 µM), without a hit: at the highest dose activity change, negative = inhibition, actives largely listed as inhibitors | 310,000 compounds, 5.9% hits | AID 504832, 2011; further: potency means the concentration at half of the fitted maximal effect; on the % scale 0 is the no-effect control and ±100 the full control effect
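Luminescence readout; reporter = integrated firefly luciferase in P. falciparum. RBC culture at 2% hematocrit, 0.1% parasitemia final, 37 C/5% CO2; decreased signal taken as growth inhibition.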
Giardia FBPA inh = qHTS Assay for Inhibitors of Fructose-1,6-bisphosphate Aldolase from Giardia Lamblia; A8B2U2; purified Giardia FBPA; Potency, µM (titrated, usually from 59.6 µM), inactives show at the top dose activity, negative = inhibition, most hits filed as inhibitors; 290,000 compounds, 0.71% hits; AID 2451, 2010; further: potency means the concentration at half of the fitted maximal effect; on the % scale 0 is the no-effect control and ±100 the full control effect; nearly all actives have a fitted effect of over 55% in size
Target sequence (A8B2U2 whole entry, looked up): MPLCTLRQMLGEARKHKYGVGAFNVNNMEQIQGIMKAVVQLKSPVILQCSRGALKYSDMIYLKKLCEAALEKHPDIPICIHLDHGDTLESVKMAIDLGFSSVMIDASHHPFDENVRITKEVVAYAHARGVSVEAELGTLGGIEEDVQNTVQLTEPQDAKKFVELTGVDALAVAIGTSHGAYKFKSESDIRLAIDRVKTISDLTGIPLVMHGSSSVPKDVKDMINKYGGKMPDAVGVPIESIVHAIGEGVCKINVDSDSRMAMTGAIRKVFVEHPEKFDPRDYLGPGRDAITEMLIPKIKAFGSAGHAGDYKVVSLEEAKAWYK
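Giardia FBPA (40 nM reagent) was preincubated 10 min at RT with compound (up to 57.5 uM final), then substrate plus GAPDH/TPI/NAD/arsenate coupling system with diaphorase/resazurin was added; resorufin fluorescence (525/598 nm) was read after 20 min.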
CHX counter = Cycloheximide Counterscreen for Small Molecule Inhibitors of Shiga Toxin | AID 2314, 2010 | max response, % | cell reporter, cycloheximide protein synthesis inhibition counterscreen | 300,000 compounds, 12% hits; in the data active means max response mostly above about 13%, no sharp cut-off; inactive means mostly below about 14%; further: read at 38.3 µM for the half of the compounds with a filed dose; 0% is about no effect
Numbers without * were called inactive; ? = inconclusive; . = no result given; [ ] = another dose, or the depositor's remark. The list is not random: actives were taken first. Their share in the collection is about 21%. Unless noted, the call rests on the fitted dose curve; in most records, active means well fitted curve in the direction sought with a large enough effect; inconclusive means small, poorly fitted or top-dose-only effect, or another doubt; inactive means no such curve, though single readings can be large; an effect the other way counts as inactive or inconclusive.

SMILES	Pf growth 96h	Shiga inhibitor	NS1 inh	Pf growth 48h	Giardia FBPA inh	CHX counter
CCOC(=O)c1c(C)[nH]c(C(=O)OCC(=O)NCc2ccc(C)cc2)c1C	-31%	.	.	-12%	.	.
CS(=O)(=O)Nc1ccc(C2=NN(C(=O)c3ccco3)C(c3ccco3)C2)cc1 (stereo not drawn)	?	-15	6%	?	.	2
Cc1nc(CS(=O)(=O)c2ccccc2)cc(Sc2ccc(Cl)cc2Cl)n1	?	68*	-13%	?	-2%	17*
Cn1ncc(Cl)c(Oc2ccc(C(C)(C)C)cc2)c1=O	?	-4	-22%	-24%	-5%	20*
CCOC(=O)C1=C(CN2CCN(C(=O)c3ccco3)CC2)NC(=O)NC1c1ccc(Cl)cc1 (stereo not drawn)	?	-16	-17%	3.7µM*	0%	7
CC(=O)N1[C@H](C)C=C[C@]1(Cc1ccccc1)C(=O)NCCN1CCOCC1	.	.	.	.	2%	.
CCOc1ccc(N=C2NC(=O)S/C2=C\c2ccc(N(C)C)cc2)cc1	98%	59*	-30%	82%	-2%	22*
Cc1ccc(S(=O)(=O)c2cc(N3CCOCC3)nc(-c3ccccc3)n2)cc1	8.3µM*	-6	-7%	?	1%	-1
CCOc1ccc2nc(NC(=O)CSc3ccccc3)sc2c1	.	69	2%	5%	-3%	18*
COCCCNC(=S)Nc1ccc(S(=O)(=O)Nc2cc(OC)nc(OC)n2)cc1	-17%	-9	18%	-17%	?	2
CC(=O)c1sc(NC(=O)c2cc(-c3ccccc3)nn2-c2ccccc2)nc1C	34%	-19	15%	13%	0%	2
COc1cccc(NC(=O)CN(C)C(C)C(=O)N2CCCC2)c1 (stereo not drawn)	-28%	.	.	?	.	.
COc1cc(/C=N/Nc2nc(-c3ccc(S(=O)(=O)N(C)C)cc3)cs2)ccc1O	8.3µM*	50*	?	2.1µM*	-12%	13*
CCOc1cc(C(=O)NC2CC(C)(C)NC(C)(C)C2)cc(OCC)c1OCC	0%	2	10%	0%	-3%	-1
CC1=NN(C(N)=S)C(=O)C1N=Nc1ccc(C)cc1C (stereo not drawn)	8.3µM*	59*	-206%	.	9%	29*
CO/N=C(/C)CCC(=O)OC[C@@H]1O[C@H](C#Cc2ccccc2)C=C[C@@H]1Oc1ccc(C)cc1	.	.	.	.	-2%[12.9 µM]	.
O=C(CCl)Nc1ccc(-c2ccccc2)cc1	13µM*	-21	.	?	0%	-7
CCOC(=O)c1c(C)[nH]c(C(=O)OCC(=O)NC(C)(C)C)c1C	16%	10	-1%	47%	-3%	23*
CCc1nnc2n1N=C(c1ccc(-c3cc(Cl)ccc3Cl)o1)CS2	9.3µM*	-3	0%	.	10%	-1
CCOc1cc(/C=N/NC(=O)c2cc(C)n(-c3ccc(F)cc3)c2C)ccc1O	-27%	87*	7%	0%	-7%	22*
C/C=C/c1ccc(OCCOc2cc(C=O)ccc2OC)c(OC)c1	?	62*	-11%	155%	-5%	52*
CCc1ccc(CCC(=O)Nc2nnc(CC)s2)o1	134%	-14	-3%	-9%	7%	-2
Cc1ccc(SCc2cc(=O)n3[nH]c(C)nc3n2)cc1	.	-7	-4%	15%	-15%	-1
Cc1sc2nc(SCC(=O)NCc3ccco3)n(-c3ccccc3)c(=O)c2c1C	-23%	3	6%	2%	0%	-10
Cc1cc(C)[n+](-c2ccc(C(C)C)cc2)c2[nH]c(=O)[nH]c(=O)c12	-21%	-18	8%	-18%	-1%	-5
SMILES	Pf growth 96h	Shiga inhibitor	NS1 inh	Pf growth 48h	Giardia FBPA inh	CHX counter
O=C(O)CCC(=O)Nc1ccc(-c2nnc(-c3ccco3)o2)cc1	2%	4	-6%	.	5%	-2
Cc1cc(C)cc(N2C(=O)NC(=O)/C(=C\c3cccn3-c3ccccc3)C2=O)c1	?	-4	7%	19%	4%	14*
Cc1ccc(NC(=O)/C(=C\c2ccc([N+](=O)[O-])cc2)NC(=O)c2ccccc2)cc1	5.2µM*	10	-4%	?	3%	-4
O=C(CCC(=O)N1CCOc2ccccc21)NC1CCCCCC1	9%	13	-5%	-14%	8%	6.6*
CC#CCN1c2ccccc2[C@]23C[C@@H](C(=O)OC)N(C(=O)c4cccs4)C2=NC(C(=O)OC)=C(C(=O)OC)[C@H]13	.	.	.	.	5%[12.9 µM]	.
Cc1ccc(-n2nnnc2SCc2nnc(-c3ccccc3Br)o2)cc1	25%	23	-85%	4%	9%	2
COc1cc(OC)c2c(c1O)OC(c1ccccc1)CC2=O (stereo not drawn)	9%	-9	2%	32%	-19%	-3
CC(N)=NCCCC[C@H](N)C(=O)O	.	.	.	.	-1%	.
O=C(c1ccc2nc(N3CCOCC3)sc2c1)N1CCN(C(=O)c2ccco2)CC1	92%	-6	-12%	.	-3%	-3
COc1cc(/C=C/c2nc(-c3ccccc3O)n[nH]2)cc(OC)c1OC	?	4	-6%	?	-19%	19
Cc1ccccc1/C=C/c1cc[n+](C)cc1	?	2	.	5.2µM*	0%	2
Cc1ccc(-c2csc3nc(CSc4nnc(-c5ccc(Cl)cc5)n4C)[nH]c(=O)c23)cc1	-21%	-9	14%	-7%	5%	13*
COC(=O)[C@@]1(Cc2ccc(F)cc2)[C@H]2c3cc(C(=O)N4CCCC4)n(Cc4ccccn4)c3C[C@H]2CN1C(=O)c1ccccc1	.	.	.	.	-1%	.
c1ccc(CCNc2nc3ccccc3n3nnnc23)cc1	?	21	5%	14%	6%	5
CCc1ccccc1N1CC(C(=O)Nc2cc(C)on2)CC1=O (stereo not drawn)	?	-3	1%	26%	6%	-3
Cc1cc(-c2ccc(C(C)C)c(S(=O)(=O)NCCN3CCC(C)CC3)c2)on1	32%	-2	14%	?	-11%	-9
COc1cccc(OC)c1C(=O)NC(C)C12CC3CC(CC(C3)C1)C2 (stereo not drawn)	?	-9	-51%	.	4%	0
O=C(NNC(=O)c1cc(-c2ccccc2)nn1-c1ccccc1)c1ccccc1	28%	13	-1%	17%	-4%	8.5*
CCN(CC)S(=O)(=O)c1cccc(C(=O)NC2CCCCC2)c1	1.7µM*	19	-5%	19%	1%	12
O=S(=O)(NCCNC/C=C/c1ccc(Br)cc1)c1cccc2cnccc12	.	.	-11%	.	-4%	.
Cc1sc(NC(=O)Cn2[nH]c(=O)c3ccccc3c2=O)nc1-c1ccccc1	12µM*	-10	?	?	-13%	13
CS(=O)(=O)Nc1ccc(C(=O)NCC2CCCO2)cc1 (stereo not drawn)	?	-10	0%	5%	5%	-2
